Measured values from PubChem BioAssay (NCATS).
Records with an inconclusive call do not appear. Calls of active or inactive are those of the source. The call rests on the fitted dose curve; in most records, active means well fitted curve in the direction sought with a large enough effect; inconclusive means small, poorly fitted or top-dose-only effect, or another doubt; inactive means no such curve, though single readings can be large; an effect the other way counts as inactive or inconclusive. Square brackets hold non-standard residues; d marks the D form. Peptide text beside a SMILES is read from it. Orn = NCCC[CH](N)C(=O)O

Key:
[1] = biological target: Ubiquitin carboxyl-terminal hydrolase 1 (Homo sapiens) (UniProt O94782); test: Inhibitors of USP1/UAF1: Pilot qHTS (AID 504865); further: nearly all actives have a fitted effect of over 35% in size; further: potency means the concentration at half of the fitted maximal effect
Chain of Ubiquitin carboxyl-terminal hydrolase 1 (Homo sapiens) (O94782 whole entry, looked up): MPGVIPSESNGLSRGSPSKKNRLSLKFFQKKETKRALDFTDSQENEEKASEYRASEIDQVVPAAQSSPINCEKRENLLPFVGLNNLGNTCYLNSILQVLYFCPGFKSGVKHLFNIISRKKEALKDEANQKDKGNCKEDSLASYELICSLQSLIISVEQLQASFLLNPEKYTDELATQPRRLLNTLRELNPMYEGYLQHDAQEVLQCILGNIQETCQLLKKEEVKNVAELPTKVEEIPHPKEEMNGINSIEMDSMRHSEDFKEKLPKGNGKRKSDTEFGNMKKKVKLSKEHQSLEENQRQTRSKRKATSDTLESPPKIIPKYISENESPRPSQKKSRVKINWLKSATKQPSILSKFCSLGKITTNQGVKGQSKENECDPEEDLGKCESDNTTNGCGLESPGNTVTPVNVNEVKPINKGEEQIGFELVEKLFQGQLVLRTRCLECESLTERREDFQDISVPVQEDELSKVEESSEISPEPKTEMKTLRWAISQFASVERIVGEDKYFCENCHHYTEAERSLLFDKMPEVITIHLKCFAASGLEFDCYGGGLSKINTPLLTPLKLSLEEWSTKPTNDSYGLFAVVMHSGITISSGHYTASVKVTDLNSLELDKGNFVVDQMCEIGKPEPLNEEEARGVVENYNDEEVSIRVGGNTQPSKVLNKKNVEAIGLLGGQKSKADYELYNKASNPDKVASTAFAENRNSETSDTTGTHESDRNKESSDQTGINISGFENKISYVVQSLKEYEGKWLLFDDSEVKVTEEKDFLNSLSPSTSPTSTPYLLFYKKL
Procedure, shortened: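 Deubiquitinase activity followed as kinetic rhodamine fluorescence release from 150 nM Ub-Rho. 1 nM USP1/UAF1 with compound, after 15 min room-temperature preincubation, in HEPES pH 7.8 buffer containing TCEP, EDTA, BSA and Tween-20.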

[2] = qHTS profiling for inhibitors of Plasmodium falciparum proliferation (AID 504749); further: potency means the concentration at half of the fitted maximal effect;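 on activity, negative = inhibition: 0% = DMSO vehicle and full inhibition = artemisinin control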; on all read-outs here: nearly all actives have a fitted effect of over 60% in size; settings: P. falciparum in erythrocytes, SYBR Green DNA, 72 h; for activity, negative = inhibition: at 28.7 µM (top of the series)
Procedure, shortened: (§1)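 Each compound contacts P. falciparum-infected red blood cells for 72 h at 37 C; lysis buffer (Tris, EDTA, saponin, Triton X, SYBR Green I) is added and fluorescence measured next morning; values normalized to controls.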

7G8 = test: as above; settings: P. falciparum in erythrocytes, SYBR Green DNA, 72 h; series mostly up to 28.7 µM
Procedure, shortened: as §1

ATS189 = test: as above; settings: P. falciparum in erythrocytes, SYBR Green DNA, 72 h; series mostly up to 28.7 µM
Procedure, shortened: as §1

CP185 = test: as above; settings: P. falciparum in erythrocytes, SYBR Green DNA, 72 h; series mostly up to 28.7 µM
Procedure, shortened: as §1

CP201 = test: as above; settings: P. falciparum in erythrocytes, SYBR Green DNA, 72 h; series mostly up to 28.7 µM
Procedure, shortened: as §1

CP238 = test: as above; settings: P. falciparum in erythrocytes, SYBR Green DNA, 72 h; series mostly up to 28.7 µM
Procedure, shortened: as §1

CP252 = test: as above; settings: P. falciparum in erythrocytes, SYBR Green DNA, 72 h; series mostly up to 28.7 µM
Procedure, shortened: as §1

CP265 = test: as above; settings: P. falciparum in erythrocytes, SYBR Green DNA, 72 h; series mostly up to 28.7 µM
Procedure, shortened: as §1

CP286 = test: as above; settings: P. falciparum in erythrocytes, SYBR Green DNA, 72 h; series mostly up to 28.7 µM
Procedure, shortened: as §1

CP305 = test: as above; settings: P. falciparum in erythrocytes, SYBR Green DNA, 72 h; series mostly up to 28.7 µM
Procedure, shortened: as §1

CP325 = test: as above; settings: P. falciparum in erythrocytes, SYBR Green DNA, 72 h; series mostly up to 28.7 µM
Procedure, shortened: as §1

FAB9 = test: as above; settings: P. falciparum in erythrocytes, SYBR Green DNA, 72 h; series mostly up to 28.7 µM
Procedure, shortened: as §1

PC15 = test: as above; settings: P. falciparum in erythrocytes, SYBR Green DNA, 72 h; series mostly up to 28.7 µM
Procedure, shortened: as §1

PC49 = test: as above; settings: P. falciparum in erythrocytes, SYBR Green DNA, 72 h; series mostly up to 28.7 µM
Procedure, shortened: as §1

[3] = biological target: DNA dC->dU-editing enzyme APOBEC-3G (Homo sapiens) (UniProt Q9HC16); test: qHTS for inhibitors of Vif-A3G interactions: Validation (AID 588379); further: 0% is about no effect
Chain of DNA dC->dU-editing enzyme APOBEC-3G (Homo sapiens) (Q9HC16 whole entry, looked up): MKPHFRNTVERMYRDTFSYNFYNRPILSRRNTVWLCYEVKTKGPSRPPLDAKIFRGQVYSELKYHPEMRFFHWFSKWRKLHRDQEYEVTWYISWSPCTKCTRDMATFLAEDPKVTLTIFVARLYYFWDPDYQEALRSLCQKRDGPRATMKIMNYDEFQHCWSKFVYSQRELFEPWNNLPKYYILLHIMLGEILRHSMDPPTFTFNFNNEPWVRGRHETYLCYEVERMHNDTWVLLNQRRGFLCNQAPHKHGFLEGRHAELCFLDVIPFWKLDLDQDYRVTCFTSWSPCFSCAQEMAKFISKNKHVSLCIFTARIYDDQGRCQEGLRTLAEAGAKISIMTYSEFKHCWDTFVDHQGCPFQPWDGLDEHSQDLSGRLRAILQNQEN
Procedure, shortened: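 Yellow fluorescence (Ex 488, Em 500-530) of Vif-coexpressing HeLa A3G-eYFP cells, scanned by Acumen cytometer, reports blocked A3G degradation. Cells plated at 700/well overnight at 37 deg C before compound addition, then a further overnight compound incubation at 37 deg C.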

[4] = biological target: Cytochrome P450 3A4 (Homo sapiens) (UniProt P08684); test: qHTS Assay for Inhibitors and Substrates of Cytochrome P450 3A4 (AID 884); further: nearly all actives have a fitted effect of over 50% in size; further: potency means the concentration at half of the fitted maximal effect
Chain of Cytochrome P450 3A4 (Homo sapiens) (P08684 whole entry, looked up): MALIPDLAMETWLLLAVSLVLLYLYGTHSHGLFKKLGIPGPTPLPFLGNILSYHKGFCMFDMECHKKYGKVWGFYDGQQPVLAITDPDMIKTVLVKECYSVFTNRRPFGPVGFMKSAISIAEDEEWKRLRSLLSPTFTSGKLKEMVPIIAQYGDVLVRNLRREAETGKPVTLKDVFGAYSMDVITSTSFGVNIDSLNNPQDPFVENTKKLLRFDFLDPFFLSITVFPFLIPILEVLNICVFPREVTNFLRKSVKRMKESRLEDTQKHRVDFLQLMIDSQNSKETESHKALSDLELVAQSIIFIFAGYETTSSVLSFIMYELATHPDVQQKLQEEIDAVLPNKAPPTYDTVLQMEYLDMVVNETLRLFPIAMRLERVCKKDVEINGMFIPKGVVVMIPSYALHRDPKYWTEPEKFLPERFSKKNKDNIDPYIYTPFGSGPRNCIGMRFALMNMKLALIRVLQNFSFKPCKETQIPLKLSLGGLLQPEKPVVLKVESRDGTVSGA
Procedure, shortened: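 Luminescent readout of luciferin produced by CYP3A4 (20 nM) dealkylation of Luciferin-PPXE, 25 uM (its KM). NADPH-driven reaction ran 60 min at RT after 10 min compound preincubation; data scaled to 57 uM ketoconazole as 100% inhibition.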

[5] = biological target: Cytochrome P450 3A4 (Homo sapiens) (UniProt P08684); test: qHTS Assay for Activators of Cytochrome P450 3A4 (AID 885); further: nearly all actives have a fitted effect of over 65% in size
Procedure, shortened: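 Activators are scored by enhanced luminescence from CYP3A4 conversion of luciferin-PPXE (25uM, equal to KM) to luciferin, after 60 min at RT with an NADPH-regenerating system.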

[6] = Confirmation and Secondary Assay for Modulators of Hemoglobin Beta Chain Splicing at IVS2 654 locus (AID 910);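 further: HeLa cells stably carrying EGFP split by mutant beta-globin IVS2-654 intron; % of control where 0% means no effect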
Procedure, shortened: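 HeLa cells stably expressing EGFP interrupted by β-globin IVS2-654 intron, seeded overnight in Opti-MEM/2% FCS, then treated 2 days at 37 °C. Restored splicing read as total peak GFP intensity per well by laser scanning cytometry (488 nm excitation, 500–520 nm emission); 500 nM antisense PNA as control.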

CC(C)C[C@H](NC(=O)[C@@H](Cc1c[nH]c2ccccc12)NC(=O)[C@@H](Cc1ccc(O)cc1)NC(=O)[C@@H](CO)NC(=O)[C@@H](Cc1c[nH]c2ccccc12)NC(=O)C(Cc1cnc[nH]1)NC(=O)C1CCC(=O)N1)C(=O)N[C@@H](CCCN=C(N)N)C(=O)N1CCC[C@@H]1C(=O)NCC(N)=O (stereo partly specified)
inactive: Potency [1] | activity, negative = inhibition ([2]; parasite line A) 17.3% | activity, negative = inhibition ([2]; parasite line B) 2.16% | Potency (7G8) | Potency (ATS189) | Potency (CP185) | Potency (CP201) | Potency (CP238) | Potency (CP252) | Potency (CP265) | Potency (CP286) | Potency (CP305) | Potency (CP325) | Potency (FAB9) | Potency (PC15) | Potency (PC49)

COc1ccc(-c2oc3cc(OC)ccc3c(=O)c2O)cc1
inactive: Potency [1] | Potency [3]

O=C(/C=C/c1ccc(O)cc1)c1c(O)cc(O)cc1O
active: Potency [4] 7940 nM
inactive: Potency [5] | Potency [1] | Potency [3]

Cn1cc(O)nc1NC(=O)Nc1cccc(Cl)c1
inactive: Potency [1] | activity, negative = inhibition ([2]; parasite line A) -22.2% | activity, negative = inhibition ([2]; parasite line B) -22.3% | Potency (7G8) | Potency (ATS189) | Potency (CP185) | Potency (CP201) | Potency (CP238) | Potency (CP252) | Potency (CP265) | Potency (CP286) | Potency (CP305) | Potency (CP325) | Potency (FAB9) | Potency (PC15) | Potency (PC49)

C[C@H](C(=O)O)c1cccc(C(=O)c2ccccc2)c1
inactive: Potency [1] | Potency [3]

CC(C)CC(NC(=O)C(COC(C)(C)C)NC(=O)C(Cc1ccc(O)cc1)NC(=O)C(CO)NC(=O)C(Cc1c[nH]c2ccccc12)NC(=O)C(Cc1cnc[nH]1)NC(=O)C1CCC(=O)N1)C(=O)NC(CCCN=C(N)N)C(=O)N1CCCC1C(=O)NNC(N)=O (stereo unspecified)
inactive: Potency [1] | activity, negative = inhibition ([2]; parasite line A) 11.9% | activity, negative = inhibition ([2]; parasite line B) 5.86% | Potency (7G8) | Potency (ATS189) | Potency (CP185) | Potency (CP201) | Potency (CP238) | Potency (CP252) | Potency (CP265) | Potency (CP286) | Potency (CP305) | Potency (CP325) | Potency (FAB9) | Potency (PC15) | Potency (PC49)

CCC(C)C1NC(=O)C(Cc2ccc(O)cc2)NC(=O)C(N)CSSCC(C(=O)N2CCCC2C(=O)NC(CC(C)C)C(=O)NCC(N)=O)NC(=O)C(CC(N)=O)NC(=O)C(CCC(N)=O)NC1=O (stereo unspecified)
inactive: activity, negative = inhibition ([2]; parasite line A) 0.779% | activity, negative = inhibition ([2]; parasite line B) 4.79% | Potency (7G8) | Potency (ATS189) | Potency (CP185) | Potency (CP201) | Potency (CP238) | Potency (CP252) | Potency (CP265) | Potency (CP286) | Potency (CP305) | Potency (CP325) | Potency (FAB9) | Potency (PC15) | Potency (PC49)

CCC1NC(=O)C(NC(=O)c2ncccc2O)C(C)OC(=O)C(c2ccccc2)NC(=O)C2CC(=O)CCN2C(=O)C(Cc2ccccc2)N(C)C(=O)C2CCCN2C1=O (stereo unspecified)
active: Potency (7G8) 8910 nM
inactive: Potency [1] | activity, negative = inhibition ([2]; parasite line A) -20.9% | activity, negative = inhibition ([2]; parasite line B) -28.7% | Potency (ATS189) | Potency (CP185) | Potency (CP201) | Potency (CP238) | Potency (CP252) | Potency (CP265) | Potency (CP286) | Potency (CP305) | Potency (CP325) | Potency (FAB9) | Potency (PC15) | Potency (PC49)

OC[C@H]1O[C@@H](OC[C@H]2O[C@@H](O)[C@H](O)[C@@H](O)[C@@H]2O)[C@H](O)[C@@H](O)[C@@H]1O
inactive: Potency [4] | Potency [1] | Potency [3]

O=C(OCC1OC(OC(=O)c2cc(O)c(O)c(OC(=O)c3cc(O)c(O)c(O)c3)c2)[C@@H](OC(=O)c2cc(O)c(O)c(OC(=O)c3cc(O)c(O)c(O)c3)c2)C(OC(=O)c2cc(O)c(O)c(OC(=O)c3cc(O)c(O)c(O)c3)c2)C1OC(=O)c1cc(O)c(O)c(OC(=O)c2cc(O)c(O)c(O)c2)c1)c1cc(O)c(O)c(OC(=O)c2cc(O)c(O)c(O)c2)c1 (stereo partly specified)
inactive: Potency [5] | outcome [6]
active: Potency [4] 3980 nM | Potency [1] 3980 nM | Potency ([2]; parasite line A) 2510 nM | Potency ([2]; parasite line B) 3550 nM | Potency (7G8) 2000 nM | Potency (ATS189) 2510 nM | Potency (CP185) 2820 nM | Potency (CP201) 4780 nM | Potency (CP238) 2510 nM | Potency (CP252) 2510 nM | Potency (CP265) 2510 nM | Potency (CP286) 2240 nM | Potency (CP305) 3380 nM | Potency (CP325) 3010 nM | Potency (FAB9) 11200 nM | Potency (PC15) 7940 nM | Potency (PC49) 11200 nM

COc1ccc2c(c1OC)C(Cc1ccccc1)N1CCc3cc4c(cc3C1=C2)OCO4 (stereo unspecified)
inactive: Potency [5] | Potency [3]
active: Potency [4] 199 nM | Potency [1] 39800 nM

CCOc1ccc(/C=C/C(=O)c2cccs2)cc1
inactive: Potency [4] | Potency [1] | Potency [3]

CC(=O)OC1CCC2(C)C(=CCC3C2CCC2(C)C3C[C@@H]3O[C@]32C(C)=O)C1 (stereo partly specified)
inactive: Potency [4] | Potency [1] | Potency [3]

O=c1cc(-c2ccc(O)cc2)oc2cccc(O)c12
active: Potency [4] 794 nM
inactive: Potency [5] | Potency [1] | Potency [3]

CC(C)CC1NC(=O)C(CCCN)NC(=O)C(C(C)C)NC(=O)C2CCCN2C(=O)C(Cc2ccccc2)NC(=O)C(CC(C)C)NC(=O)C(CCCN)NC(=O)C(C(C)C)NC(=O)C2CCCN2C(=O)C(Cc2ccccc2)NC1=O (stereo unspecified) (cyclo(FPV[Orn]LFPV[Orn]L); configuration not given here)
active: Potency ([2]; parasite line A) 1.3 nM | Potency ([2]; parasite line B) 1.3 nM | Potency (7G8) 0.3 nM | Potency (ATS189) 2.2 nM | Potency (CP185) 2.8 nM | Potency (CP201) 3.4 nM | Potency (CP238) 1.6 nM | Potency (CP252) 1.3 nM | Potency (CP265) 1.1 nM | Potency (CP286) 0.8 nM | Potency (CP305) 1.9 nM | Potency (CP325) 1.1 nM | Potency (FAB9) 10 nM | Potency (PC15) 5.6 nM | Potency (PC49) 7.1 nM
inactive: Potency [4] | outcome [6] | Potency [1]
